# Measurements reported in PubChem BioAssay AID1835 (Johns Hopkins Ion Channel Center, 2009).
# Screen size: about 2,400 compounds; about 750 (31%) were called active. This is one part of the list. A number with no mark means an inactive call.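 The calls were made as follows: active = median signal gain over dofetilide-blocked control wells reaching their mean plus 3 SD, so readout 1 at least 0; inactive = the rest.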 Where a SMILES comes first, the peptide text is derived from it. The star is where a group is joined. Cbz = O=C(OCc1ccccc1)*
# Biological target: Voltage-gated inwardly rectifying potassium channel KCNH2 (Homo sapiens) (UniProt Q12809)
# Sequence (Q12809 whole entry, looked up): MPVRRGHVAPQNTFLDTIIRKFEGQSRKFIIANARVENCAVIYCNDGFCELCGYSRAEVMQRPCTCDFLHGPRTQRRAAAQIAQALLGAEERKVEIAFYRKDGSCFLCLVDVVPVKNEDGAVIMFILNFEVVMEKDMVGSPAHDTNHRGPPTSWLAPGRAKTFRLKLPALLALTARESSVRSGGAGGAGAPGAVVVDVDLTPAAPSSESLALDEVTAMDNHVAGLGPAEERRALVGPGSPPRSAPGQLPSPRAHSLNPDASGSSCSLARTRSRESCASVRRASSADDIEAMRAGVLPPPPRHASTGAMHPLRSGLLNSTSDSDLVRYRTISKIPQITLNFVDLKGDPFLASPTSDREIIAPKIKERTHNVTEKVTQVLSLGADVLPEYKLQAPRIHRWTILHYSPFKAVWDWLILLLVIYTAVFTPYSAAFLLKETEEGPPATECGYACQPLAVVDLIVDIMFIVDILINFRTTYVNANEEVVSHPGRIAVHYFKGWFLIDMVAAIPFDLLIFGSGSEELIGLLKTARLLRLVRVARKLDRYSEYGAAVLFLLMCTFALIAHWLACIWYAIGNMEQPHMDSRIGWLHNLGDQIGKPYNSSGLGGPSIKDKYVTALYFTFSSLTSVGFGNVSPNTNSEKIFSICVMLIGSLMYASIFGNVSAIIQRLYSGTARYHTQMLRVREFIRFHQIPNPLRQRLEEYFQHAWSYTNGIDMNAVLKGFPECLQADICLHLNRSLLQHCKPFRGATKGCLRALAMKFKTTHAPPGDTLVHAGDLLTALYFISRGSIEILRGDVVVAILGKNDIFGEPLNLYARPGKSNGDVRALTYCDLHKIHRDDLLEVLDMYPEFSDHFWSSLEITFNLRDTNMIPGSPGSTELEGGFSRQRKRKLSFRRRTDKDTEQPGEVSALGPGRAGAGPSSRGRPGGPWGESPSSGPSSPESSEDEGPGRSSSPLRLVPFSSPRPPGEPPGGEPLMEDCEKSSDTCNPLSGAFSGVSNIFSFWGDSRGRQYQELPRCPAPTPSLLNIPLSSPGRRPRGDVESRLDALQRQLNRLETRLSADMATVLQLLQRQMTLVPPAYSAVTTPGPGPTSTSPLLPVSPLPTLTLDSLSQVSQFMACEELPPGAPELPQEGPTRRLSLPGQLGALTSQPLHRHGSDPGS
# Test: modulators restoring hERG flux under dofetilide – cell-based, thallium flux, duplicate retest, dofetilide IC70, confirmation (AID 1835)
# Details: hERG cell line, FluxOR thallium flux, dofetilide-blocked; at 10 µM; active compounds read high
row,Structure (SMILES),"activity increase over dofetilide control, less the hit threshold"
1,O=C(CSc1cccc[n+]1[O-])C12CC3CC(CC(C3)C1)C2,-11%
2,O=c1c2ccc(Cl)cc2[nH]c(=S)n1CCC1=CCCCC1,42% (active)
3,CCCCOC(=O)Cn1c2ccc(OC)cc2c2nc3ccccc3nc21,-28%
4,CN1C(=O)c2ccc(C(=O)NCc3ccccc3)cc2C1=O,-16%
5,Cc1cccc(N2CCN(C(=O)Cc3c(C(=O)O)[nH]c4ccc(Cl)cc34)CC2)c1C,-14%
6,COc1cc(C(=O)NCc2ccc(-c3nc4ccccc4o3)cc2)cc(OC)c1OC,-12%
7,S=c1[nH]c(-c2ccccc2)cn1/N=C/c1cccc2ccccc12,2% (active)
8,Cc1ccc(-n2nc(C)c3c2OC(N)=C(C#N)C3c2ccoc2)cc1 (centres undefined),-19%
9,CCN(C(=O)c1cc2c(=O)[nH]c3ccc(C)cc3c2s1)c1ccccc1F,-15%
10,COCC1CCCN(C(=O)c2ccc3oc(C(C)C)nc3c2)C1 (centres undefined),-12%
11,O=C(NC(=S)Nc1cccc(Cl)c1N1CCOCC1)c1cccs1,-5%
12,CCC(C)C(NC(=O)C(C)NC(=O)CNC(=O)CNC(=O)OCc1ccccc1)C(=O)OC (centres undefined) (Cbz-GGAI-OMe; configuration not given here),-22%
13,O=C(c1ccc(CS(=O)c2cccc(Cl)c2)o1)N1CCCCCC1 (centres undefined),-7%
14,Cn1c(=O)c2c(ncn2CC(=O)OCc2ccccc2)n(C)c1=O,-11%
15,Cc1ccc(Cl)cc1NC(=S)N/N=C/c1cccc2ccccc12,-11%
16,COc1cc(C2C(C#N)=C(N)Oc3c2ccc2ccccc32)ccc1OCC(=O)Nc1ccc(C)cc1 (centres undefined),-19%
17,C=CCSC1=C(C#N)C(c2ccccc2)CC(=O)N1 (centres undefined),-15%
18,Cc1ccc(C(=O)COC(=O)C2CCC2)cc1,4% (active)
19,Cc1ccccc1Cn1c(O)c(N=NC(=S)Nc2ccccc2F)c2ccccc21,6% (active)
20,CC(C)c1cccc(C(C)C)c1NC(=O)COC(=O)[C@H](C)NC(N)=O,-11%
21,CCCOC(=O)CN1C(=O)c2ccc(C(=O)OCCC)cc2C1=O,-8%
22,COC(=O)Cc1[nH]n(-c2nc3ccccc3s2)c(=O)c1C(C)=Nc1ccc(C)cc1,-1%
23,CCC1(c2ccc(Cl)cc2)NC(=S)N(c2ccc(C)c(C)c2)N1 (centres undefined),100% (active)
24,N=C1S/C(=C\c2ccco2)C(=O)N1c1nccs1,-24%
25,CC(C)(C)Cc1nnc(NC(=O)c2ccco2)s1,-13%

row,Structure (SMILES),"activity increase over dofetilide control, less the hit threshold"
1,CC(=O)c1ccc2c(c1)OCCOCCOCCO2,-14%
2,COc1cc(NS(=O)(=O)c2ccc(NC(=S)Nc3ccccc3)cc2)nc(OC)n1,-26%
3,COc1cccc(C=NCCCN=Cc2cccc(OC)c2O)c1O,9% (active)
4,C/C(=N\NC(=S)Nc1cccc(C)c1)c1ccco1,-26%
5,CC(NC(=O)c1ccc(F)cc1)c1ccc2c(c1)CCCC2 (centres undefined),-12%
6,CC(=O)N1CCc2cc(S(=O)(=O)N3c4ccccc4CC3C)ccc21 (centres undefined),-14%
7,Cc1ccc(CNC(=O)CN(C(=O)C2(C)CC(=O)N=C3C=CC=CN32)c2ccccc2F)cc1 (centres undefined),-8%
8,Cn1c(O)c(N=Nc2nc(-c3ccccc3)cs2)c2ccccc21,65% (active)
9,COc1ccc(NC(=O)c2onc(C)c2Cl)cc1,-10%
10,CCOC(=O)C1=C(O)/C(=C/c2ccc(OCC(=O)O)c(OC)c2)SC1=Nc1ccc(OCC)cc1,-9%
11,CCCN(Cc1ccccc1)C(=S)NC(=O)c1ccccc1[N+](=O)[O-],52% (active)
12,S=c1[nH]nc(Cc2ccc(Br)cc2)n1/N=C/c1ccc(Cl)cc1,-5%
13,CCc1ccc(NC(=S)NC(=O)c2c(-c3ccccc3Cl)noc2C)cc1,-2%
14,C#CCN1C(=O)S/C(=C\c2ccc(-c3ccc(C(=O)O)cc3C)o2)C1=O,1% (active)
15,CN(C)c1ccc(C(CNS(=O)(=O)c2ccc([N+](=O)[O-])cc2)N2CCCC2)cc1 (centres undefined),-24%
16,O=C(NC(=S)Nc1cccc(Cl)c1N1CCCCC1)c1cccs1,-10%
17,CC(=O)Nc1ccccc1NC(=O)C/C(C)=N/NC(=O)c1ccc([N+](=O)[O-])c(Cl)c1,-13%
18,Cc1ccc(-c2c(=O)n(O)c3ccccc3[n+]2[O-])cc1,52% (active)
19,COc1ccc(S(=O)(=O)Nc2cccnc2)cc1,-11%
20,Cc1cccc(NC(=S)c2nc3ccccc3s2)c1,-12%
21,COc1cc(NC(=O)c2ccc3c(c2)OCO3)ccc1NC(=O)c1cccs1,-22%
22,COc1ccc(N2C(=O)/C(=C/c3cccs3)NC2=S)cc1,-21%
23,Cc1ccc(C(=O)O)cc1-c1ccc(/C=C2\SC(=O)N(CC(=O)Nc3ccccc3)C2=O)o1,87% (active)
24,O=C(Cn1c(=O)c2cccn2c2ccccc21)NCCc1ccc(Cl)cc1,-16%
25,O=C(N/N=C/c1ccccc1[N+](=O)[O-])c1ccc(CN2CCOCC2)cc1,-4%

row,Structure (SMILES),"activity increase over dofetilide control, less the hit threshold"
1,Cc1noc(C)c1COc1cccc(C(=O)NCc2cccc(Cl)c2)c1,-18%
2,Cc1ccc(C(=O)NNc2cc(N3CCCC3)nc(N3CCCC3)n2)cc1,-6%
3,COc1cc(OC)cc(-c2nc3ccccc3c(=O)n2OC(=O)c2ccc(Br)cc2)c1,-26%
4,O=C(NCCc1nnc2ccc(NCc3ccc(Cl)cc3)nn12)c1ccccc1,-11%
5,O=C(/C=C/c1ccccc1)Nc1ccc(S(=O)(=O)N2CCOCC2)cc1,-10%
6,O=C(NC(=S)N1CCCC(C(F)(F)F)C1)c1ccc(F)cc1 (centres undefined),19% (active)
7,CCOCCOCN(C#N)c1nc(OC)nc(N(C)C)n1,-22%
8,O=C(COc1ccccc1Cl)NC(=S)Nc1ccccc1N1CCCC1,15% (active)
9,CCOC(=O)CN1N=C(/C=C/c2ccc(OC)cc2)CCC1=O,-25%
10,O=C(NC(=S)N1CCN(C/C=C/c2ccccc2)CC1)c1ccc(Cl)nc1,-7%
11,CC(NC(=O)c1ccncc1)C(C)(C)C (centres undefined),-4%
12,O=C(O)COc1ccccc1/C=C1\SC(=S)N(NC(=O)c2ccccc2O)C1=O,-11%
13,O=C(O)/C=C/C(=O)Nc1ccc(OC(F)(F)F)cc1,-3%
14,C=CCn1c(=S)[nH]c2ccc(Br)cc2c1=O,10% (active)
15,COc1ccc(CN(Cc2cccnc2)C(=S)NCCc2ccccc2)cc1OC,-11%
16,COc1cc(OC)cc(C(=O)NNC(=O)C(=O)Nc2cc(OC)c(Cl)cc2OC)c1,68% (active)
17,O=c1c(-c2cccc3ccccc23)[n+]([O-])c2ccccc2n1O,9% (active)
18,COC(=O)C1=NN(C(=O)c2ccc(Cl)cc2)C(O)(c2ccccc2)C1 (centres undefined),74% (active)
19,O=C(NCCOC(=O)c1ccc([N+](=O)[O-])cc1)c1cccnc1,-4%
20,CC(C)OC(=O)CSc1nnc(C2CCCCC2)n1N,-15%
21,COc1ccc(-n2cnc3ccccc3c2=O)c([N+](=O)[O-])c1,-9%
22,NC(=O)C1CCN(C(=O)c2cc3c(s2)CCCC3)CC1,9% (active)
23,COc1cccc2sc(Nc3nnc(-c4ccccc4Cl)o3)nc12,16% (active)
24,N#Cc1cccc(NC(=O)c2nc(-c3ccccc3)n(-c3ccccc3)n2)c1,-18%
25,Cc1ccc(-c2csc(=S)[nH]2)cc1,95% (active)

row,Structure (SMILES),"activity increase over dofetilide control, less the hit threshold"
1,COc1cc(OC)c(C2=NOC(C(=O)Nc3ccc4c(c3)OCO4)C2)cc1Cl (centres undefined),-21%
2,O=C(O)C1C2CCC(O2)C1C(=O)Nc1ccc(F)c(Cl)c1 (centres undefined),-7%
3,CCOc1ccc2[nH]cc(S(=O)(=O)c3ccc(F)cc3)c(=O)c2c1,-19%
4,CCCCCCc1cc2cc(-c3nnc(-c4ccccc4O)o3)c(=O)oc2cc1O,-16%
5,COC(=O)c1sccc1NS(=O)(=O)c1ccc(F)cc1F,2% (active)
6,CC(C)(C)c1cc(CCC(=O)NCc2ccncc2)cc(C(C)(C)C)c1O,-11%
7,O=C(NC(=S)Nc1nc(-c2ccccc2)cs1)c1cncc(Br)c1,1% (active)
8,CN1C(=O)/C(=N/OC(=O)c2ccccc2)c2ccccc21,3% (active)
9,CCOc1ccc(NC(=O)c2ccc(NC(=O)CSc3nc4ccccc4c(=O)[nH]3)cc2)cc1,-17%
10,CCOc1ccc(NC(=O)CN(C)C(=O)c2c(-c3c(F)cccc3Cl)noc2C)cc1OCC,-7%
11,CN(C)/C=C1/C(=O)N(c2ccc([N+](=O)[O-])cc2)N=C1c1ccccc1,2% (active)
12,COC(=O)c1sccc1NC(=S)N1CC(C)CC(C)C1 (centres undefined),-15%
13,CCOc1cc(Br)c(C(=O)O)cc1OC,-17%
14,CC(C)C(=O)N(c1ccc(F)cc1)C1C=CS(=O)(=O)C1 (centres undefined),-20%
15,O=C(CN1C(=O)c2ccccc2S1(=O)=O)NCCSCc1ccccc1Cl,-16%
16,Cc1cccc(NC(=S)NC(=O)c2ccc(Br)o2)c1C,6% (active)
17,O=C1OC(/C=C/c2ccc(Cl)cc2Cl)=NC/1=C\c1cccs1,-7%
18,O=C(CN(C(=O)CNS(=O)(=O)c1ccc(F)cc1)c1cccc(F)c1)NCC1CCCO1 (centres undefined),-17%
19,COc1cc2c(cc1OC)C(c1ccc([N+](=O)[O-])cc1)N(C(C)=O)CC2 (centres undefined),-36%
20,COC(=O)c1c(NC(=S)Nc2ccc(F)cc2[N+](=O)[O-])sc2c1CCCCC2,11% (active)
21,CC(C)Nc1nc(SCC(N)=O)nc(N2CCOCC2)n1,-12%
22,C=CCOc1ccccc1/C=c1\sc2nc(=O)c(C)nn2c1=O,-7%
23,CCOc1cc(N2CCOCC2)c(OCC)cc1NC(=O)CCC1CCCC1,-11%
24,CC(C)(C)c1ccc(Cn2nc(CC(=O)O)c3ccccc3c2=O)cc1,-9%
